Experimental data from PubChem BioAssay AID1159580 (chemical genetic matrix, 2015).
The campaign covered roughly 5,500 compounds. About 2,000 (36%) were called active. Another 18% or so got no clear call; they are omitted. Cut-off read from the data, not from the text of the source: active = normalized growth mostly below about 0.91 (no sharp cut-off); inconclusive = no clear call, values can overlap the other calls; inactive = mostly above about 0.92. The list shows a part of the results.

Test: chemical genetic growth profiling, strain panel (AID 1159580);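 note: tested at 20 µM; growth read once vehicle control cultures reached saturation at 30 °C; 1 = growth at the plate median or of vehicle wells; lower values mean less growth of the strain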
Settings: S. cerevisiae deletion strains, growth OD

Measured: normalized growth

C[N+](C)(C)C[C@H](O)CC(=O)[O-]
inactive: locus YHR030C, strain SLT2, stronger effect = lower value 0.972 | locus YHR079C, strain IRE1, stronger effect = lower value 0.984 | locus YJL095W, strain BCK1, stronger effect = lower value 1.02 | locus YJR066W, strain TOR1, stronger effect = lower value 0.923 | locus YLR113W, strain HOG1, stronger effect = lower value 1.01 | locus YNL183C, strain NPR1, stronger effect = lower value 0.923 | locus YOR231W, strain MKK1, stronger effect = lower value 0.962 | locus YPL256C, strain CLN2, stronger effect = lower value 0.961

NCCc1ccc(S(=O)(=O)F)cc1
inactive: locus YAL013W, strain DEP1, stronger effect = lower value 1 | locus YAL040C, strain CLN3, stronger effect = lower value 1.01 | locus YER002W, strain NOP16, stronger effect = lower value 1.02 | locus YMR263W, strain SAP30, stronger effect = lower value 1 | locus YNL153C, strain GIM3, stronger effect = lower value 1.03 | locus YNL175C, strain NOP13, stronger effect = lower value 1 | locus YNL197C, strain WHI3, stronger effect = lower value 1.04 | locus YNL224C, strain SQS1, stronger effect = lower value 1 | locus YNL322C, strain KRE1, stronger effect = lower value 1.01 | locus YOR083W, strain WHI5 (second series), stronger effect = lower value 0.997 | locus YPL055C, strain LGE1, stronger effect = lower value 1.02 | locus YPL241C, strain CIN2, stronger effect = lower value 1.01
